# 4MU fluor – 4-MU region autofluorescence; AID 589; max dye-equivalent concentration, M; actives 11% (n = 59,000); compound autofluorescence, 340/450 nm, 4-MU equivalents; active compounds read high; in the data active = max dye-equivalent concentration above about 10 nM; inconclusive = mostly about 1.1 nM to 9.6 nM
#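 Intrinsic fluorescence at 340/450 nm (ex/em) was read after 15 min at room temperature in pH 8.0, 100 mM Tris. Each compound concentration expressed as 4-MU-equivalent concentration from a six-point 4-MU standard series on each plate.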
# HSD17B inh – inhibitors of human HSD17B10 dehydrogenase; Q99714; actives 7.6% (n = 75,000); AID 893; Potency, µM (series often up to 57.1 µM), inactives show at the highest dose activity change, negative = inhibition, most hits filed as inhibitors; recombinant HSD17B10, NADH fluorescence kinetic;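 also: the protocol describes HADH2 (HSD17B10) and not the HSD17B4 of the title; potency is read from the fitted curve at half-maximal effect; % is scaled to controls: 0 for no effect and ±100 for the full control effect; nearly all actives have a fitted effect of over 70% in size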
#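 20 nM HADH2, pH 9.0 Tris/Tween; cpd preinc 15 min RT; start w/ 1 mM NAD+ + 90 uM b-hydroxybutyryl-CoA; kinetic fluor ex360/em450 q30s x 4 min; delta last-first.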
# HADH2 inh – inhibitors of human HADH2 dehydrogenase; Q99714; recombinant HADH2, NADH fluorescence, beta-hydroxybutyryl-CoA; Potency, µM (titrated, usually from 57.1 µM), for inactives: top-dose activity change, negative = inhibition, hits mostly inhibitors; actives 3.4% (n = 73,000); also: potency is read from the fitted curve at half-maximal effect; % is scaled to controls: 0 for no effect and ±100 for the full control effect; nearly all actives have a fitted effect of over 60% in size
# Target sequence (Q99714 whole entry, looked up, one chain of several): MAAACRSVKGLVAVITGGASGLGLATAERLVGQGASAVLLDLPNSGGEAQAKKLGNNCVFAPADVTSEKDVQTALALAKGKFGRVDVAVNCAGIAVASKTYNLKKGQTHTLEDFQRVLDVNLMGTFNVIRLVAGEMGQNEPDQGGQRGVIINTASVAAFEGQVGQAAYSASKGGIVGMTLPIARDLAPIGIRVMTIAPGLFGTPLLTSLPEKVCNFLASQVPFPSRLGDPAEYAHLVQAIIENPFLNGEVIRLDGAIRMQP
#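 His-tagged recombinant enzyme from E. coli, 20 nM, preincubated 15 min RT with compound; reaction started with 1 mM NAD+ and 90 uM beta-hydroxybutyryl-CoA in 100 mM Tris-HCl pH 9.0. NADH fluorescence (ex 360/em 450) read over 4 min; last-minus-first difference.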
# A350 autofl – compounds fluorescent in Alexa 350 spectral region; actives 11% (n = 59,000); max dye-equivalent concentration, M; Compound autofluorescence, 340/450 nm, Alexa 350 dye-equivalents; active compounds read high; AID 590; in the data active = max dye-equivalent concentration above about 10 nM; inconclusive = mostly about 1.1 nM to 9.6 nM
# AID923 – qHTS Assay for Allosteric/Competitive Inhibitors of Caspase-1: Spectroscopic Profiling in AFC Spectral Region; compound fluorescence, AFC spectral region (405/520 nm); Potency, µM (top dose mostly 57.5 µM), without a hit: top-dose fluorescence increase, most hits filed as activators; actives 1.1% (n = 75,000); AID 923, 2007; also: potency is read from the fitted curve at half-maximal effect; 0% is about no effect
#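 Titrations up to 57 uM read every 20 sec for 3 min (405/520 nm) with 50 nM caspase 1 and 5 uM Ac-WEHD-AFC, pH 7.5 HEPES buffer. Fluorescence-vs-time intercept gave baseline, scaled against on-plate AFC standard.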
# CRE Fsk mod – alters forskolin-stimulated CRE reporter signaling in CHO cells; AID 662; actives 2.5% (n = 71,000); Potency, µM (highest dose often 38.2 µM), inactives show top-dose activity change, negative = inhibition, most hits filed as activators; CHO CRE-bla reporter (cAMP response element driving beta-lactamase), forskolin EC10, beta-lactamase ratio; active = well fitted activation curve with a large enough effect in the signal ratio, with a control signal flat, not every such curve was filed as active; inconclusive = small, poorly fitted or top-dose-only effect, or effect the other way, or a change in a side signal; the % refers to the signal ratio; also: potency is read from the fitted curve at half-maximal effect; % of control where 0% means no effect
#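 AC50 values, positive or negative, reflect shifts in EC10 NKH 477-induced CRE-bla reporter activity in CHO cells. Incubation lasted 3 h at 37 °C before CCF4 substrate (2 h, room temperature) and ratiometric 460/530 nm reading.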
# Numbers without * were called inactive; i = inactive; ? = inconclusive; . = not tested or not shown; ! = repeats disagree; [ ] = another dose, or the depositor's remark. Only some compounds are listed: those with a hit (about 14% of all), similar ones and a draw of the others. Unless noted, calls follow the shape of the dose curve; as a rule, active = well fitted curve in the direction sought with a large enough effect; inconclusive = small, poorly fitted or top-dose-only effect, or another doubt; inactive = no such curve, though single readings can be large; an effect the other way counts as inactive or inconclusive.
SMILES,4MU fluor,HSD17B inh,HADH2 inh,A350 autofl,AID923,CRE Fsk mod
COC(=O)c1ccc(S(=O)(=O)N(Cc2cc3cc4c(cc3[nH]c2=O)OCO4)C2CCCCC2)cc1,5.53e-08M*,?,9.3%,5.03e-08M*,3.9%,-2.2%
O=c1cc(CN2CCc3ccccc32)nc2sccn12,?,-2.9%,-1.6%,?,4.0%,0.2%
Cc1ccc(C(=O)N(CC(=O)NC2CCCC2)Cc2cccs2)s1,i,3.7%,4.7%,i,-0.1%,-0.8%
Cc1ccccc1CN1C2=NCCN2C(=O)C2=C1CCN(Cc1ccccc1)C2,i,-11.3%[11.4 µM],16.6%[11.4 µM],i,0.3%[11.5 µM],?
Cn1c(C(=O)O)c(CC(=O)Nc2ccc3c(c2)OCCO3)c2ccccc21,2.55e-08M*,-0.2%,-0.5%,2.47e-08M*,0.2%,-3.0%
Cc1noc(NS(=O)(=O)c2ccc(N3Cc4ccccc4C3=O)cc2)c1C,i,4.3%,-2.5%,i,-3.8%,12.6µM*
CCOc1ccc2c(C)nc(NC3=NC(C)(C)C=C(C)N3)nc2c1,8.44e-08M*,.,.,1.02e-07M*,.,.
CSC(N)=NCCC[C@@H](N)C(=O)O,?,2.7%,12.2%,?,-2.8%,0.7%
Cc1ccc(=O)n(-c2ccccc2)c1,i,31.6µM*,-15.9%,i,-2.3%,-3.0%
CCCC(=O)Nc1ccc(N2CCN(C(=O)c3cccs3)CC2)cc1,i,2.8%,12.3%,i,-0.6%,?
OCCN1CCN(CCCN2c3ccccc3C=Cc3ccccc32)CC1,.,-3.1%,19.2%,.,-2.7%,.
CCOC(=O)c1[nH]c2ccc(F)cc2c1NC(=O)c1cc(OC)c(OC)c(OC)c1,i,22.5%,9.9%,i,-1.4%,6.31µM*
COc1cccc2sc(Nc3nnc(-c4cccs4)o3)nc12,3.52e-08M*,?,-7.0%,5.16e-08M*,4.7%,?
COCCN1CC(O)=C(c2nc3ccccc3c(=O)[nH]2)C1=N,1.03e-08M*,25.1µM*,35.4%,?,0.6%,?
CCCOc1ccc2oc(=O)c3c(c2c1)CCCN3C(=O)CN1CCCC(C(=O)OCC)C1 (stereo not drawn),3.67e-08M*,?,-21.7%,4.31e-08M*,-3.1%,?
Cc1ccc(-c2noc(CCC(=O)Nc3ccccc3C)n2)cc1,?,12.2%,-9.0%,1.09e-08M*,2.6%,4.6%
COc1cccc(C(=O)N(Cc2cc3cc(C)ccc3[nH]c2=O)CC2CCCO2)c1 (stereo not drawn),1.21e-08M*,?,15.8%,1.14e-08M*,-1.7%,-12.8%
O=c1[nH]c(CN2CCN(C/C=C/c3ccccc3)CC2)nc2ccccc12,1.16e-08M*,-8.5%,7.8%,1.27e-08M*,-1.7%,-14.3%
O=C1OC2(c3ccc(O)cc3Oc3cc(O)ccc32)c2c1c(-c1ccccc1)c(-c1ccccc1)c(-c1ccccc1)c2-c1ccccc1,1.09e-07M*,3.98µM*,2µM*,1.24e-07M*,-5.9%[11.5 µM],?
CCC1=C2CC[C@H]3C(=O)N(c4ccccc4)C(=O)[C@H]3[C@H]2[C@@]2(C)C(=O)N(Cc3ccccc3)C(=O)N2C1=O,.,-4.3%,.,.,0.7%,.
CC[N+](C)(CC)CCN1C(=O)c2ccccc2S1(=O)=O,i,11.5%[11.4 µM],-4.5%[11.4 µM],i,-0.1%[11.5 µM],1.5%[7.6 µM]
CCn1c(=O)cc(SCC(=O)Nc2ccc3c(c2)OCCO3)c2ccccc21,i,-22.1%,-12.5%,i,0.5%,?
O=C(O[C@@H](C(=O)O)[C@@H](OC(=O)c1ccccc1)C(=O)O)c1ccccc1,.,1.6%,-1.9%,.,0.0%,-16.9%
O=C=Nc1ccc(Cc2ccc(N=C=O)cc2)cc1,.,-2.5%,1.2%,.,3.8%,-3.5%
O=C1CC2(CCCCC2)Oc2ccc(O)cc21,?,-4.4%,-6.2%,1.09e-08M*,-1.4%,?
SMILES,4MU fluor,HSD17B inh,HADH2 inh,A350 autofl,AID923,CRE Fsk mod
O=C(CCN1CCN(c2ccccc2F)CC1)c1ccc(Br)cc1,?,-20.7%,-21.2%,1.03e-08M*,5.9%,-14.4%
CN1CCN(C(=O)c2cc3nc(-c4ccc(F)cc4)cc(C(F)(F)F)n3n2)CC1,.,-9.4%,8.7%,.,14.8%,?
Cc1nc(-c2cnn(-c3ccccc3)c2)c2cc(C)oc2n1,i,31.6µM*,25.1µM*,?,1.3%,3.98µM*
CN(C)Cc1c[nH]c2nc[nH]c(=O)c12,?,5.3%[11.4 µM],2.6%[11.4 µM],?,-0.7%[11.5 µM],-1.6%[7.6 µM]
COc1cccc(-c2nnc3sc(C4CCCCC4)nn23)c1,i,.,.,i,.,.
CC1CN(S(=O)(=O)c2ccccc2)CC(C)O1 (stereo not drawn),i,17.0%,-6.7%,i,1.1%,3.4%
Cn1cc(C(F)(F)F)nc1-c1ccc(OC[C@@H](O)CNCCOc2ccc(O)c(C(N)=O)c2)cc1,1.59e-07M*,39.8µM*,?,1.53e-07M*,-1.4%,-5.0%
COc1ccc(-c2cc(C(F)(F)F)n3nc(C(=O)O)nc3n2)cc1,1.76e-07M*,?,-14.8%,2.2e-07M*,15.1%,2.5%
CCCOC1(NC(=O)c2ccccc2)C(C)=CC(=O)C=C1C,i,-11.9%,?,i,-1.3%,?
CCCCN1CC(O)=C(c2nc3ccccc3[nH]2)C1=N,1.57e-07M*,-9.9%,-1.3%,1.64e-07M*,18.5%,?
O=c1[nH]c(CN2CCN(CCO)CC2)nc2ccccc12,?,8.2%,-14.0%,?,-2.6%,-10.5%
O=C(C1=COCCO1)N1CCN(C(c2ccccc2)c2ccccc2)CC1,i,-6.9%,-18.2%,i,-1.6%,-2.1%
O=P1(c2ccccc2)C=Cn2c1cc1c2CCCC1 (stereo not drawn),1.69e-08M*,-18.9%,1.5%,2.14e-08M*,6.3%,1.2%
